Results on 11 compounds are retold here after ChEMBL document CHEMBL3988442, “University of Dundee, Small-Polar-MMV Screening Library” (2021).

The structures appear in SMILES notation. For some of these results: Results with a measured potency or affinity are listed apart.

Common to all, as to design: scale not given: direction of the effect not stated beside the values
Test [1] addresses Protein translocase subunit SecA (Escherichia coli (strain K12)) (UniProt P10408). As to the kind of experiment: Assay to Identify E. coli SecA ATPase Inhibitors. The class given is functional. As to conditions: 30 µM.
Test [2] concerns the target T1, Ubiquitin-activating enzyme e1, putative (Leishmania donovani (strain BPK282A1)) (UniProt E9BSI1).
T1 sequence (whole entry): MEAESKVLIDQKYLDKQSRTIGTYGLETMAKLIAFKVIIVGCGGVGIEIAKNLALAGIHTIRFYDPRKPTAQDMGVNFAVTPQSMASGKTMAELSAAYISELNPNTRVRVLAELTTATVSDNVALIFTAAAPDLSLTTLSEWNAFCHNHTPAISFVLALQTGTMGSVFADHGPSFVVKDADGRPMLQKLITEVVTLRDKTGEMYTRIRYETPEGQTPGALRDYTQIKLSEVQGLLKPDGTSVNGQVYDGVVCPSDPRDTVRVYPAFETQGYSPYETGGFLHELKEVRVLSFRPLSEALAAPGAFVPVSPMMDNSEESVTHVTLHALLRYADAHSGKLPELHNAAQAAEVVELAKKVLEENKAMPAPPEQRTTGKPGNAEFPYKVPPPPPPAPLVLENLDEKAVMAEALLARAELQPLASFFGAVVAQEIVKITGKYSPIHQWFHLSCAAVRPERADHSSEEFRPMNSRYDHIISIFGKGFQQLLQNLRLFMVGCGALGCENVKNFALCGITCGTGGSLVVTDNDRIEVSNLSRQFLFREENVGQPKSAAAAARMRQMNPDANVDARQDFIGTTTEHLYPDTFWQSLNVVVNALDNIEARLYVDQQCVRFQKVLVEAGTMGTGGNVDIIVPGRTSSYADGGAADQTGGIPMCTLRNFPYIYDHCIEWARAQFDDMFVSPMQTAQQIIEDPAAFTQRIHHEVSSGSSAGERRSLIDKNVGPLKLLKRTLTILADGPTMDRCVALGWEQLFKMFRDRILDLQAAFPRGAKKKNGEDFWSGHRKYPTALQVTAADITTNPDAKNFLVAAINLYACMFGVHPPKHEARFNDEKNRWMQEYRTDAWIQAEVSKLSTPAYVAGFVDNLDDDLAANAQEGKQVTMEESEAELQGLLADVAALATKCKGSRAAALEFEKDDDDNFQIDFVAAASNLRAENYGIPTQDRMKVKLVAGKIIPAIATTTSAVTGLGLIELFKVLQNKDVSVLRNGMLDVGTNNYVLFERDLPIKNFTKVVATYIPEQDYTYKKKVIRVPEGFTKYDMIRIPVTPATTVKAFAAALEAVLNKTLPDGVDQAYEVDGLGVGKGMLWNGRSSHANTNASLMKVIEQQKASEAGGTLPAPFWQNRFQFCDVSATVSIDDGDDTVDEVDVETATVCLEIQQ
The test is described as follows: Leishmania donovani Ubiquitin Activating Enzyme (LdE1). As to conditions: 30 µM. The class given is functional.

Test [3] concerns the target AMP-activated protein kinase, AMPK (Homo sapiens) (UniProt P54646+O43741+P54619+Q9UGJ0+Q9Y478+Q13131+Q9UGI9). As to the kind of experiment: AMP-dependent Kinase enzyme assay. An in vitro enzyme assay that detects ADP turnover that is directly proportional to AMPK activity. This uses naive AMPK that is activated during the assay with MK-8722. The format is functional. To be noted: 30 µM.

Test [4] deals with Sialic acid-binding Ig-like lectin 9 (Homo sapiens) (UniProt Q9Y336). As to the kind of experiment: Hs-Siglec9 ALPHAscreen SOP 20170721. To be noted: 10 µM.
Sequence of Sialic acid-binding Ig-like lectin 9 (Homo sapiens) (Q9Y336 whole entry): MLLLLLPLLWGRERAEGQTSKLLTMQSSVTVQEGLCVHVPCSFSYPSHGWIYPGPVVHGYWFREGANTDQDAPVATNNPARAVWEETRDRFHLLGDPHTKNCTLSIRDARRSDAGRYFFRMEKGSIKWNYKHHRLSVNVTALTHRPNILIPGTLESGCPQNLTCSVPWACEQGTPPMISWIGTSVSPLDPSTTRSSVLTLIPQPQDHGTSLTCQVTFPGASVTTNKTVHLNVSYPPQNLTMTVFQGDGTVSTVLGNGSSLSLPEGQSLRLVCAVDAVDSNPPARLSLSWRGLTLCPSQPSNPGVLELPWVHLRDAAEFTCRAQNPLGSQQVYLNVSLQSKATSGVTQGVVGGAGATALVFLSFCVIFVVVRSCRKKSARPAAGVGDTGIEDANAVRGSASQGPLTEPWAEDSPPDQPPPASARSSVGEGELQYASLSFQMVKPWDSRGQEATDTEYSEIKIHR
Test [5] concerns Trypanosoma cruzi. As to the kind of experiment: Trypanosoma cruzi phosphomannomutase and mannose-1-phosphate guanylyltransferase assay. The format is functional. To be noted: 10 µM.
The target of test [6] is T2, Arginase-2, mitochondrial (Homo sapiens) (UniProt P78540).
T2 sequence (whole entry): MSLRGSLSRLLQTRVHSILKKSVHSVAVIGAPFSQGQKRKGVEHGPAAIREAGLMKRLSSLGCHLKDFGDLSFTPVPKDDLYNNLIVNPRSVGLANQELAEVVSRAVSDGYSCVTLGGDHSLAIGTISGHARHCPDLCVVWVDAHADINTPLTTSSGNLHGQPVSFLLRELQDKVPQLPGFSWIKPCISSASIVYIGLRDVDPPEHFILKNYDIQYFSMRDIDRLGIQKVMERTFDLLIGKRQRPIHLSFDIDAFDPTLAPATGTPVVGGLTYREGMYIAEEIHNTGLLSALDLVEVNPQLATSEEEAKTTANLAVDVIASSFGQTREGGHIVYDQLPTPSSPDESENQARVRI
As to the kind of experiment: in vitro enzyme assay to detect the production of urea directly proportional to the activity of Arginase II. Also: in the data most compounds retested in dose-response had high values. The class given is functional. To be noted: 33.3 µM.

Test [7] addresses T3, Proteasome subunit beta (Trypanosoma cruzi) (UniProt O96673).
T3 sequence (whole entry): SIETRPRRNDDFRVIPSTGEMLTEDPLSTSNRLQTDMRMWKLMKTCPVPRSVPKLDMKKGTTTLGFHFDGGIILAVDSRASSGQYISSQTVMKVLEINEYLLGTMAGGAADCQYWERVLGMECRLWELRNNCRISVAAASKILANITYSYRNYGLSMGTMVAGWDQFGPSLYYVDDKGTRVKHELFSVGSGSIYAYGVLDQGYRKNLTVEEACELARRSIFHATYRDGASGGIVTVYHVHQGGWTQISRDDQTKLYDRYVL
As to the kind of experiment: Trypanosoma cruzi proteasome chymotrypsin-like activity (TcProtChymo) assay. Also: in the data most compounds retested in dose-response had high values. To be noted: 9.37 µM. The class given is functional.

The species named for test [8] is Homo sapiens. The test is described as follows: To identify inhibition of the IFN signalling (Jak-Stat) pathway via expression of an eGFP reporter gene under the control of an IFN-stimulated response element (ISRE) containing MxA promoter. To be noted: 30 µM. The format is functional. For orientation: Reporter assays use an easily measured gene product as a stand-in for the process of interest.

In test [9] the target is T4, Tyrosyl-tRNA synthetase, putative (Trypanosoma cruzi (strain CL Brener)) (UniProt Q4DSP6).
T4 sequence (whole entry): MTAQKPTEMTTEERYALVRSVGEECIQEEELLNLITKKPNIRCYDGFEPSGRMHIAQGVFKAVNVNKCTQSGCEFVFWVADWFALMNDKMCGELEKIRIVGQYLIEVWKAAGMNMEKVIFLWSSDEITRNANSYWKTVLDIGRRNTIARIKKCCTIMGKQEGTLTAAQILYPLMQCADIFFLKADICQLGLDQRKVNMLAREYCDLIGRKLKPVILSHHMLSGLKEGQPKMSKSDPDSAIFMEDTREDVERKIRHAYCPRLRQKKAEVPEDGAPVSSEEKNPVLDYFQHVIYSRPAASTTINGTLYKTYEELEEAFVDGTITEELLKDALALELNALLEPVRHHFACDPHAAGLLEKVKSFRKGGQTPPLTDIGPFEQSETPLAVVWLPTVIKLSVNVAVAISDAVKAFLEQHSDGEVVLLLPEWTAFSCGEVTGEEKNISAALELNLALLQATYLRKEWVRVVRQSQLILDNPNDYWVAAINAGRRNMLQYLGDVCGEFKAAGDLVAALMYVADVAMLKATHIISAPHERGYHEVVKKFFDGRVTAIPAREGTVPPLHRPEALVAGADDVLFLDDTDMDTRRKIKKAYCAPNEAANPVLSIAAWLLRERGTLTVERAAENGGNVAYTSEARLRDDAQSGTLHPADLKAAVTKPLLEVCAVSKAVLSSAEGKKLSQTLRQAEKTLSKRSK
The test is described as follows: Trypanosoma cruzi tyrosyl tRNA synthetase (TcYRS) _High Tyrosine SOP. Also: in the data most compounds retested in dose-response had high values. The format is functional. To be noted: 30 µM.

For test [10], the target named is T4, Tyrosyl-tRNA synthetase, putative (Trypanosoma cruzi (strain CL Brener)). As to the kind of experiment: Trypanosoma cruzi tyrosyl tRNA synthetase (TcYRS) SOP. The class given is functional. As to conditions: 30 µM.
Test [11] addresses Chromo domain-containing protein 1 (Saccharomyces cerevisiae (strain ATCC 204508 / S288c) (Baker's yeast)) (UniProt P32657). As to the kind of experiment: ScCHD-1 Enzyme Inhibition Assay. Also: in the data most compounds retested in dose-response had high values. The format is functional. To be noted: 30 µM.

Sequence of Protein translocase subunit SecA (Escherichia coli (strain K12)) (P10408 whole entry): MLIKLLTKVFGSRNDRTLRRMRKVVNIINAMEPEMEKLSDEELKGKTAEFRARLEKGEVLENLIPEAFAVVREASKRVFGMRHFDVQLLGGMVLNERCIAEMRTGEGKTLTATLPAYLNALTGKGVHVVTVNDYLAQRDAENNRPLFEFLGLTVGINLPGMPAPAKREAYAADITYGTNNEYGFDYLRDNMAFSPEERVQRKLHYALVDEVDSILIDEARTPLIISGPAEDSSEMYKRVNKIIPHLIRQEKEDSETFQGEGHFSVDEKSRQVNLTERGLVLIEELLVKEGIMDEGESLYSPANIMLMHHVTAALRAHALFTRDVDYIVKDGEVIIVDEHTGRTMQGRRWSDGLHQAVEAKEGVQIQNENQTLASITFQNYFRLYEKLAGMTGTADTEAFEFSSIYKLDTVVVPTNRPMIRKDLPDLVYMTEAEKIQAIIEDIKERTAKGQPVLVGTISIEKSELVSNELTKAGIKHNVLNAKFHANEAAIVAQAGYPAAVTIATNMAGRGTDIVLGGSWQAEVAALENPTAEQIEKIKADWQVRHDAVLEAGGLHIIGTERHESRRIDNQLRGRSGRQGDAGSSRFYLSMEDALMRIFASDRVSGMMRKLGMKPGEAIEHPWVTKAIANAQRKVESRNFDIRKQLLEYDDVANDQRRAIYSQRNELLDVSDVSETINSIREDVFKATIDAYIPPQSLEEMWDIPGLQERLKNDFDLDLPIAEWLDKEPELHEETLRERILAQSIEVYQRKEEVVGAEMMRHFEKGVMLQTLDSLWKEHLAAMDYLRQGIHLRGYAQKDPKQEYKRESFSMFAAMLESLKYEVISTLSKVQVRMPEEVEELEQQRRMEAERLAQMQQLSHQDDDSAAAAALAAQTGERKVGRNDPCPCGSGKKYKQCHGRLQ
Sequence of Chromo domain-containing protein 1 (Saccharomyces cerevisiae (strain ATCC 204508 / S288c) (Baker's yeast)) (P32657 whole entry, the tested form may be a part): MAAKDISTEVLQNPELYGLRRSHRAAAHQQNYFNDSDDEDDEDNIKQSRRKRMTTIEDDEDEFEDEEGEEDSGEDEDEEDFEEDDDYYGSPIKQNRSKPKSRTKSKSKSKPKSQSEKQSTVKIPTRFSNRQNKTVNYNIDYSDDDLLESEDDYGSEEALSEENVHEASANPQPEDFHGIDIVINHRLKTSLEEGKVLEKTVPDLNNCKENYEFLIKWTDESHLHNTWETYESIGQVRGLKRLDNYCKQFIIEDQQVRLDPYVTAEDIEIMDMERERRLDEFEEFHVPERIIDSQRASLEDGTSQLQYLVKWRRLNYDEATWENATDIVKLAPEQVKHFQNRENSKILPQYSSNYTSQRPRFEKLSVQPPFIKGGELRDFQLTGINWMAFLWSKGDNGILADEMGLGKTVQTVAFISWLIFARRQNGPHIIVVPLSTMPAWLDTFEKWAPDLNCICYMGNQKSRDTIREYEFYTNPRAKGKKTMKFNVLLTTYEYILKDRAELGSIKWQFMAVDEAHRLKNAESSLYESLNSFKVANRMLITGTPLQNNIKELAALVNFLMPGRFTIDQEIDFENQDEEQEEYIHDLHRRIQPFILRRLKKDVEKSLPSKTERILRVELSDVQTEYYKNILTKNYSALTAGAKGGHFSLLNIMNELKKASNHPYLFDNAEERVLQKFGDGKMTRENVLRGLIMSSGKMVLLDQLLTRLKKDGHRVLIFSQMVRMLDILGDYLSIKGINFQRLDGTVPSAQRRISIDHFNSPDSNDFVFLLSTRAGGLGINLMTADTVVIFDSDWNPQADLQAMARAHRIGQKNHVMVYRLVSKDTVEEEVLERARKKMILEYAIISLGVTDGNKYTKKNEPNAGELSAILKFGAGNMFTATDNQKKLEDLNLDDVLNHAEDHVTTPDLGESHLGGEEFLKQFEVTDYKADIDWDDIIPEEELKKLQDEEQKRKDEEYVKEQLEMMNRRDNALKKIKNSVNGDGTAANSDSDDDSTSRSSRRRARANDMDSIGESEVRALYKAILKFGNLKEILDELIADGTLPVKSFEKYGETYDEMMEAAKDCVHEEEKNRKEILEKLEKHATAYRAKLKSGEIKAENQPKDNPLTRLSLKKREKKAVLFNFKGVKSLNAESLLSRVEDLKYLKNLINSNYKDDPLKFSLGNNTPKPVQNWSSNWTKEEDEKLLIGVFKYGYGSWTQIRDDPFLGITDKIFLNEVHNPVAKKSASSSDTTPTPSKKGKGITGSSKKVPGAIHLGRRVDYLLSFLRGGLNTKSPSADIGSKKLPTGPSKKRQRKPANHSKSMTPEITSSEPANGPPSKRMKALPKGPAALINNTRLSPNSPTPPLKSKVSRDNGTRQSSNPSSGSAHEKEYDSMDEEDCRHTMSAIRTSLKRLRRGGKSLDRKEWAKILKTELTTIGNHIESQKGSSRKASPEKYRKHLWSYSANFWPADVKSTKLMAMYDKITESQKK

Take `Cc1cccc2c1cnn2CCCNC(=O)C(C)C`: the Percent Effect in test [1] was -4.75%; in [2], 13%; in test [3], 0.24%; in test [4] it was 14.3%; in test [5], 7.96%; in [6] it was -5.52%. For the same compound, the Percent Effect was 6.16% in [7]; 5.24% in [8]; 5.38% in [9]; 11.1% in test [10]; -0.927% in [11].

Consider `CC(C)(CNC(=O)NCCOc1cccc(F)c1)C(N)=O`, for which the Percent Effect in [1] is -3.85%; in test [2] it was 7.89%; in test [3], 1.82%; in test [4] it was 8.76%; in [5], 0.94%; in [6] it was 2.3%. In addition, the Percent Effect was 0.167% in test [7]; -5.69% in test [8]; 6.37% in [9]; 17.1% in test [10]; -6.58% in test [11].

`COc1nc(C)cc(C)c1CNC(=O)N(C)Cc1cnn(C)c1`: the Percent Effect is -2.85% in test [1]; 10.8% in test [2]; -7.89% in test [3]; 7.05% in [4]; 2.32% in test [5]; -2.4% in test [6]. Moreover, the Percent Effect was 6.28% in test [7]; 4.87% in test [8]; 3.96% in test [9]; 15.8% in [10]; -6.86% in test [11].

For the compound `CC(O)CC(C)(C)CNC(=O)NCc1cccc(-n2ccnc2)c1` (stereo unspecified), the Percent Effect in test [1] was -3.71%; in test [2], 0%; in test [3], -1.99%; in test [4], -7.44%; in test [5], -2.83%; in test [6], -2.23%. The Percent Effect in [7] is -2.83%; in [8], 18.3%; in test [9], -1.07%; in test [10], -1.24%; in [11] it was 4.12%.

With `CNC(=O)C1(CCCc2cccnc2)CCCCN1` (stereo unspecified), the Percent Effect in test [1] is -1.25%; in test [2], 23%; in test [3], 5.4%; in test [4], -8.22%; in test [5], 3.95%; in test [6], 0.696%. Moreover, the Percent Effect was 17.6% in test [7]; 19% in test [8]; 1.07% in test [9]; 9.09% in test [10]; -15.7% in [11].

As to `Cn1ccnc1CN1CCCC(Cc2ccccn2)C1` (stereo unspecified), the Percent Effect was -7.44% in [1]; 20.3% in test [2]; -4.84% in test [3]; 1.21% in [4]; 4.94% in [5]; -2.55% in test [6]. Further, the Percent Effect was 13.6% in test [7]; 1.89% in test [8]; 4.3% in test [9]; 16.9% in [10]; -20.2% in [11].

With `Cn1cccc1C(=O)N1CCCN(CCCc2ccccc2)CC1`, the Percent Effect in test [1] was 4.69%; in test [2] it was -11%; in [3], -4.66%; in test [4], 8.38%; in [5], -2.38%; in test [6] it was -14.8%. The Percent Effect in test [7] was 14.3%; in test [8], 18.6%; in test [9], 9.38%; in test [10] it was 16.1%; in test [11], -3.52%.

In the case of `CCOCC1CN(C(=O)N(C)C)Cc2nn(C)cc21` (stereo unspecified), the Percent Effect is -3.04% in [1]; 8% in test [2]; -0.352% in test [3]; 2.29% in [4]; -0.579% in test [5]; -40.3% in test [6]. Moreover, the Percent Effect in test [7] was 8.03%; in test [8], -8.7%; in [9], 1.04%; in test [10], 10%; in test [11], -7.3%.

With `CCc1nc(C2CCCN2CC(=O)Nc2c(C)n[nH]c2C)no1` (stereo unspecified), the Percent Effect in test [1] was 1.31%; in test [2], -2.6%; in test [3], -3.26%; in test [4], 6.7%; in [5], -5.62%; in [6], 5.34%. Also, the Percent Effect was 3.38% in [7]; 16.5% in test [8]; 1.94% in [9]; 7.32% in [10]; -0.363% in [11].

As for `Cn1ncc2c(N3CCN(C(N)=O)CC3)nc(C3CCCC3)nc21`, the Percent Effect in [1] is -1.31%; in test [2], 1.39%; in test [3], 27.7%; in test [4], -4.81%; in [5], -7.29%; in [6], 0.883%. Moreover, the Percent Effect in test [7] is 18.4%; in test [8], 25.9%; in test [9], 1.05%; in test [10], -7.69%; in test [11], -4.35%.

Consider `CC(C)c1nn(C)c(N(C)C)c1CNCCC(=O)N(C)C`, for which the Percent Effect is -2.63% in [1]; 0% in [2]; -11.4% in [3]; -2.27% in test [4]; 2.15% in [5]; 0.719% in test [6]. Further, the Percent Effect in test [7] was 5.16%; in [8] it was -16.3%; in test [9], -0.493%; in test [10], 3.7%; in test [11], 0.33%.
